# TDP-43 rescue = qHTS of TDP-43 Inhibitors: NCGC Sytravon Library Screen; yeast TDP-43 toxicity rescue, BacTiter-Glo growth, 24 h; Potency, µM (top dose mostly 46.1 µM), actives largely listed as activators; 45,000 tested, 0.45% active; active = well fitted activation curve with a large enough effect; also: 0% is about no effect; nearly all actives have a fitted effect of over 55% in size
#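 TDP-43-expressing yeast, pregrown in raffinose, seeded at OD600 0.02 in galactose medium with compound for 24 hr at 30 deg C. Growth read by BacTiter-Glo luminescence, so rescue of toxicity appears as activation.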
# Starred values were filed as active, the others as inactive; i = inactive. Many of the other results were omitted from the sample, so hits are more common in it than they were. Potency is read from the fitted curve at half-maximal effect.
SMILES,TDP-43 rescue
CN1CCN(c2ncnc3c2ncn3[C@H]2CN(Cc3ccc(F)cc3)C[C@@H](CO)O2)CC1,i
O=C(CN1CCN(Cc2ccccc2)CC1)NCc1ccccc1Cl,i
COc1ccc(CNC(=O)CSc2cc(=O)n(C)c3ccccc23)cc1,i
CCn1c(-c2cc(-c3ccc(C)cc3)nc3ccccc23)n[nH]c1=S,i
CN(C)CCCNc1oc(/C=C/c2ccc(F)cc2)nc1C#N,i
Cc1ccc(C)c(CN2C(=O)c3ccccc3S(=O)(=O)c3ccc(C(=O)N4CCN(c5ccccn5)CC4)cc32)c1,i
COc1ccc(-n2c(-c3ccc(Cl)cc3Cl)n[nH]c2=S)c(OC)c1,i
Cc1ccccc1NC(=O)Cn1c(=O)n(CCC(=O)NCc2ccc3c(c2)OCO3)c(=O)c2sccc21,i
O=C(Nc1ccc(F)cc1)C(Cc1ccccc1)n1cccc1 (centres undefined),13µM*
CCOC(=O)c1c(CC(C)C)csc1NC=O,16µM*
c1ccc(-c2nc(-c3ccco3)n3ccccc23)cc1,13µM*
O=C(Nc1sc2c(c1C(=O)NCc1ccco1)CCCC2)c1cc(=O)c2ccccc2o1,i
O=C(/C=C/c1ccncc1)c1ccc2c(c1)OCCO2,i
Cc1nc(C(F)(F)F)ccc1C(=O)N1CCC1(C)C(=O)NS(=O)(=O)c1ccc(C(C)(C)C)cc1 (centres undefined),i
COCCn1c(-c2ccc(Cl)cc2Cl)nc2c(c(=O)c3ccccc3n2C)c1=O,i
CC(C)CCNC(=O)CN1C(=O)c2cccnc2Oc2ccccc21,i
COc1cc(/C=C/C(=O)O)ccc1OS(=O)(=O)c1ccc(C)cc1,i
COc1ccc(C2=NC3(CCCCCC3)N(CC(=O)Nc3cccc(Cl)c3)C2=O)cc1,i
COc1cc(C(=O)NNC(=O)c2ccc3c(c2)OCCO3)cc(OC)c1OC,i
N/C(=N\OC(=O)Cc1ccc([N+](=O)[O-])cc1)c1ccc([N+](=O)[O-])cc1,i
CCOc1ccccc1NC(=O)N1CCC2(CC1)Oc1ccccc1C(=O)N2Cc1ccccc1F,i
Cc1cc(C)c(S(=O)(=O)NCc2csc(-c3ccccc3)n2)c(C)c1,22µM*
O=C(NC(=S)Nc1ccc2c(c1)OCCO2)c1cccc(Br)c1,13µM*
CC1(C(=O)NS(=O)(=O)c2ccc(Cl)cc2)CCN1C(=O)Cc1ccc(Cl)cc1Cl (centres undefined),i
CC(CN1CCOCC1)OC(=O)CCc1ccccc1 (centres undefined),i
SMILES,TDP-43 rescue
CCSc1ncc(Cl)c(C(=O)N(Cc2ccc(N(C)C)cc2)Cc2ccco2)n1,i
Fc1ccc(Nc2ncnc3sccc23)cc1,11µM*
COCCNC(=O)c1ccc2c(c1)N(Cc1cc(C)ccc1C)C(=O)c1ccccc1S2(=O)=O,i
CN(C)c1cccc(C(=O)NCC(c2ccco2)N(C)C)c1 (centres undefined),i
CCCN1C(=O)C(Cc2nc3ccccc3c(=O)n2CC)c2ccccc21 (centres undefined),i
CC1CCN(S(=O)(=O)c2ccc3c(c2)CCN3C(=O)Nc2ccc(Br)cc2)CC1,i
CCc1nnc(SC(CC)C(=O)Nc2cccc(OC)c2)c2cc3oc(C)cc3n12 (centres undefined),i
CCC(=O)NC(=S)Nc1ccc(OC)cc1OC,i
Cc1c(C(=O)O)oc2c1-c1nn(Cc3ccccc3Cl)cc1CC2,11µM*
N#CCCn1cc(C(=O)Nc2ccc([N+](=O)[O-])cc2)c(-c2cccs2)n1,i
Cc1cc(C)c(Cn2c(=O)n(CCCCCC(=O)NCc3ccc4c(c3)OCO4)c(=O)c3sccc32)c(C)c1,i
Cc1ccc2c(c1)N(CCCC(=O)NCc1cccc(F)c1)C(=O)CO2,i
O=C(NC1CCCCCC1)C(Cc1ccccc1)n1cccc1 (centres undefined),i
CC1CC1C(=O)Nc1nc(-c2cccs2)c(-c2cccs2)s1 (centres undefined),11µM*
CCOc1ccc(CN(CCc2ccc3c(c2)OCO3)Cc2cc(OC)c(OC)cc2OC)cc1,i
COc1ccccc1Nc1ccc(C(=O)O)cc1[N+](=O)[O-],i
CC1CC(OC(=O)c2ccccc2C(=O)c2ccc(Cl)cc2)C(=O)O1 (centres undefined),i
CCC(=O)OCc1cc(=O)oc2ccc3ccccc3c12,i
COC(=O)COc1cccc(NC(=O)c2cccc(C)c2)c1,i
CCOc1ccccc1NC(=O)CSC1=NN2CCCC(=O)N=C2S1,i
N/C(=N\OC(=O)c1ccc([N+](=O)[O-])cc1)c1cccnc1,i
COc1cccc(CNC(=O)Cn2nc([N+](=O)[O-])c(Br)c2C)c1,i
CCc1ccccc1NC(=O)C1CCCN(c2nnc(-n3c(C)ccc3C)s2)C1 (centres undefined),i
N#C/C(=C/c1ccc(N2CCOCC2)o1)c1ccc(Br)cc1,14µM*
Cc1ccc(-n2c(C)cc(/C=N/NC(N)=S)c2C)cc1,14µM*
SMILES,TDP-43 rescue
Cc1cc(C)cc(NC(=S)NCC2CCN(C(C)c3ccccc3)C2)c1 (centres undefined),i
CC(C)CCNC(=O)Nc1ccc2c(c1)N(Cc1ccccc1)C(=O)c1ccccc1S2,i
Cn1cc(/C=N/NC(N)=S)c2ccccc21,i
CCOC(=O)c1ccc(N2C(=O)CC(N3CCN(Cc4ccccc4)CC3)C2=O)cc1 (centres undefined),i
COc1ccccc1Oc1ccnc2cc(Cl)ccc12,i
O=C(COC(=O)c1n[nH]c2ccccc12)Nc1ccccc1F,i
CCOc1ccccc1NC(=O)c1ccccc1-c1ccccc1,i
CC(C)COc1ccc(C(=O)Nc2cccc(-c3nc4ccccc4[nH]3)c2)cc1,i
CCCCOc1cccc(C(=O)N(Cc2cccs2)c2ccc(OC)cc2)c1,i
CCC(C)c1ccc(O)c(NC(=S)NC(=O)c2cccnc2)c1 (centres undefined),10µM*
O=C(Cn1cnnn1)NCCc1ccc(Cl)cc1Cl,i
Cc1ccc(S(=O)(=O)NCC(=O)NNC(=O)c2ccccc2Cl)cc1C,i
COc1ccccc1N1CCN(c2c3c(nc4nncn24)CCC3)CC1,i
CCCNC(=O)COC(=O)c1c2c(nc3ccccc13)CCC2,i
O=C1CC(N2CCN(c3ccccc3)CC2)C(=O)N1Cc1ccc(Cl)cc1 (centres undefined),i
CC(C)C(N)c1csc(NC(=O)Nc2ccc(OC(F)(F)F)cc2)n1 (centres undefined),i
COc1ccc(NC(=O)Cc2ccsc2)c(OC)c1,i
COc1ccccc1-c1cn(C(C)(C)C)nc1C,11µM*
COc1ccc(-c2csc(C(C)(O)c3cccc(F)c3)n2)cc1 (centres undefined),14µM*
O=C(Oc1ccnc2cc(Cl)ccc12)N1CCCCCC1,3.2µM*
Cc1cc2nc(-c3cccc(NC(=O)c4cccc5ccccc45)c3)oc2cc1C,i
Cc1ccccc1Nc1c(-c2ccccc2O)nc2sccn12,i
O=C(CN1CCc2ccccc21)NCc1ccccc1Cl,13µM*
Cc1nc([N+](=O)[O-])c(C(=O)OCc2cccc(Br)c2)n1C,13µM*
COc1cccc(C(=O)N(Cc2ccc(N(C)C)cc2)Cc2ccco2)c1,i
SMILES,TDP-43 rescue
COC(=O)N/N=C/c1ccccc1OCCOc1ccc(OC)cc1,i
Cc1cc(C(=O)N/N=C/c2sc(N3CCOCC3)nc2-c2ccccc2)c(C)o1,i
c1ccc(-c2nc(N3CCOCC3)sc2-c2ccccc2)cc1,25µM*
Cc1cc(C)c2oc(-c3ccc(NC(=O)COc4ccccc4C)cc3)nc2c1,i
Cc1cccc(Nc2c3c(nc4nncn24)CCC3)c1,i
Cc1ccc2nc(-c3ccsc3)c(Nc3ccc(Cl)cc3)n2c1,i

# Screens: PubChem, National Center for Advancing Translational Sciences (NCATS)
